Source: PubChem BioAssay
Records with an inconclusive call do not appear. Calls of active or inactive are those of the source.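 Rule for the calls, unless noted: active = viability at or under a set limit in both replicates, limit being median viability minus 3 SD (cut at about 48% in these data, passing the limit was not always enough); inconclusive = at or under the limit in just one replicate; inactive = at or above the limit in both replicates.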

Assays:
[1] = OD615 S. cerevisiae growth inhibition, permissive medium, pilot counter-assay, permissive growth control for S. cerevisiae lifespan shortening project (AID 705;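 active = growth inhibition above 25% in both replicates, a cutoff set 3 SD above the mean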); conditions: OD615, 24 h, at 10 µM, stronger effect = higher value
[2] = Restrictive medium S. cerevisiae growth inhibition, OD615, pilot screen of yeast lifespan reduction project, restrictive growth control (AID 706;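 active = growth inhibition above a set limit, 3 SD over mean compound inhibition, in both replicates, cut at about 43% in these data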;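 note: modified DeaD lifespan yeast strain shifted to restrictive glucose medium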); conditions: OD615, 48 h, at 10 µM, stronger effect = higher value
[3] = viability gain of MRP-1-high H69AR cells under doxorubicin, pilot screen, MRP-1 activator project, CellTiter-Glo, duplicate (AID 807;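 active = viability increase at or above a cutoff of the median across tested compounds plus 3 SD, cut at about 8.5% in these data, passing the limit was not always enough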;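 note: compound pretreatment 18-22 h then 72 h combined with doxorubicin; 0% = doxorubicin alone and 100% = vehicle without doxorubicin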); conditions: H69AR viability with doxorubicin, CellTiter-Glo luminescence; at 10 µM; stronger effect = higher value
[4] = growth suppression of beta-catenin knockout HCT116, pilot screen, human colon tumor cells (AID 823;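 active = cell viability at or below a set limit in both duplicate runs, the limit being the all-compound median minus 4 SD, cut at about 23% in these data, passing the limit was not always enough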;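 note: 0% = wells killed by 20 µM Hyamine and 100% = untreated DMSO cell wells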); conditions: CellTiter-Glo, 60 h, at 10 µM, stronger effect = lower value
[5] = growth suppression of PTEN-deleted HCT116, pilot screen, cell-based, HCT116 clonal line, CellTiter-Glo (AID 824;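 active = viability at or below 27.92% in each of two runs, the all-compound median minus 4 SD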;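 note: 0% = 20 µM Hyamine control and 100% = vehicle cell control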); conditions: 60 h, at 10 µM, stronger effect = lower value
[6] = inhibitors of the yeast RAM network, pilot screen, dse1pr::URA3 reporter, 5-FOA selection (AID 869;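 active = inhibition over a set limit, the all-compound mean plus 3 SD, in both replicate runs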;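 note: 0% = DMSO wells with no growth and 100% = 10 µM 1-NA-PP1 with full growth; RAM network block rescues cells from 5-FOA so hits raise OD615 growth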); conditions: S. cerevisiae dse1pr::URA3 5-FOA growth, OD615, 2 d; at 10 µM; stronger effect = higher value; strain carries analog-sensitive mutant Cbk1 kinase
[7] = HUVEC growth inhibition – cell-based, human, primary screen (AID 575;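 active = viability at or below 30% in both replicate assays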;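 note: 100% = median of untreated cell wells with 0.1% DMSO on each plate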); conditions: HUVEC proliferation, CellTiter-Glo luminescence, 72 h; at 10 µM; stronger effect = lower value
[8] = growth inhibitors of H69AR lung tumor, primary screen, human, duplicate replicates (AID 580); conditions: H69AR lung tumor cells viability, ATP luminescence, 72 h; at 10 µM; stronger effect = lower value;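 note: 100% = mean luminescence of untreated wells and 0% = no signal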
[9] = reversal of MRP1-mediated doxorubicin resistance, pilot screen, H69AR cells, doxorubicin co-treatment (AID 601;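 active = viability loss from added drug above about 55%, and viability with drug at most 40%, in both replicates, limit read from the data, passing the limit was not always enough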); conditions: CellTiter-Glo, 72 h, at 10 µM; for differential viability (reversal): stronger effect = higher value
[10] = 384-well plate pilot, post-Golgi transport modulator project, inhibition of yeast transport mutant growth (AID 636; in the data active = inhibition above about 31%); conditions: absorbance 615 nm, about 18 h, stronger effect = higher value
[11] = growth suppression of yeast trafficking mutant, preliminary HTS, modulators of trafficking downstream of Golgi apparatus project, 1536-format plate, OD 615 nm (AID 637; in the data active = inhibition above about 30%); conditions: yeast transport mutant growth, absorbance 615 nm, 18 h; stronger effect = higher value
[12] = H69AR cells + 2 uM doxorubicin, measured here: viability with 2 uM doxorubicin, stronger effect = lower value
[13] = H69AR cells, compound alone cytotoxicity

SMILES | growth inhibition [1] | growth inhibition [2] | viability increase [3] | viability [4] | viability [5] | inhibition [6] | viability [7] | viability [8] | differential viability (reversal) ([9]; H69AR cells + 2 uM doxorubicin) | viability [9, 12] | viability [9, 13] | inhibition [10] | inhibition [11]
Cc1ccc(-c2cc(C(F)F)nc(NCC3CCCO3)n2)cc1 (configuration not stated) | -12.2% (inactive) | -9% (inactive) | 2.09% (inactive) | 66.4% (inactive) | 71.6% (inactive) | 1.38% (inactive) |  |  |  |  |  |  | 
Cc1cccc(-n2ncc3c(NCc4ccccn4)ncnc32)c1 |  |  |  |  |  |  | 97.5% (inactive) | 89.6% (inactive) | 1.75% (inactive) | 87.8% | 89.6% | -1.17% (inactive) | -4.6% (inactive)
Cn1c(=O)c(=O)n(C)c2cc(S(=O)(=O)N3CCN(c4cccc(C(F)(F)F)c4)CC3)ccc21 |  |  |  |  |  |  | 73% (inactive) | 93.3% (inactive) | -1% (inactive) | 94.3% | 93.3% | 0.4% (inactive) | 3.02% (inactive)
COc1ccccc1N1CCN(C(=O)C2CC=CCC2C(=O)O)CC1 (configuration not stated) |  |  |  |  |  |  | 97.3% (inactive) | 93.1% (inactive) | 6.56% (inactive) | 86.5% | 93.1% | -4.61% (inactive) | 2.54% (inactive)
CC(CN1CCCCC1)OC(=O)c1ccc(Cl)cc1Cl (configuration not stated) |  |  |  |  |  |  | 96.7% (inactive) | 92.9% (inactive) | 7.05% (inactive) | 85.9% | 92.9% | 0.53% (inactive) | -3.65% (inactive)
O=C(c1ccc(S(=O)(=O)N2CCOCC2)cc1)N1CCc2ccccc2C1 |  |  |  |  |  |  | 98.1% (inactive) | 91.1% (inactive) | 2.92% (inactive) | 88.2% | 91.1% | -2.37% (inactive) | 9.37% (inactive)
CCn1cnc2cc(NCc3cccc(OC)c3O)ccc21 |  |  |  |  |  |  | 99.3% (inactive) | 92.3% (inactive) | 5.97% (inactive) | 86.3% | 92.3% | -4.47% (inactive) | 0.32% (inactive)
CCCCOc1ccc(C(=O)N2CCC(C)CC2)cc1 |  |  |  |  |  |  | 111% (inactive) | 104% (inactive) | 17.9% (inactive) | 85.7% | 104% | -3.2% (inactive) | 0.48% (inactive)
CCOC(=O)CSc1nnc(-c2ccc(Cl)cc2Cl)o1 |  |  |  |  |  |  | 105% (inactive) | 101% (inactive) | 3.39% (inactive) | 97.4% | 101% | -5.07% (inactive) | -0.16% (inactive)
COc1ccccc1-n1c(C)nnc1SCC(=O)Nc1cccc(C(C)=O)c1 |  |  |  |  |  |  | 101% (inactive) | 104% (inactive) | 6.48% (inactive) | 97% | 104% | -4.4% (inactive) | 17.9% (inactive)
CCOC(=O)C1CCCN(S(=O)(=O)c2cccs2)C1 (configuration not stated) |  |  |  |  |  |  | 110% (inactive) | 109% (inactive) | 12.7% (inactive) | 96.7% | 109% | 0.66% (inactive) | -6.03% (inactive)
CCCC(C)C1C(C#N)=C(N)Oc2cc(C)oc(=O)c21 (configuration not stated) |  |  |  |  |  |  | 98.4% (inactive) | 85.7% (inactive) | -6.91% (inactive) | 92.6% | 85.7% | -2.5% (inactive) | 4.76% (inactive)
CC(C(=O)N1c2ccc(F)cc2CCC1C)N1C(=O)c2ccccc2C1=O (configuration not stated) |  |  |  |  |  |  | 114% (inactive) | 91.3% (inactive) | 11.5% (inactive) | 79.8% | 91.3% | -5.26% (inactive) | 8.73% (inactive)
CCOC(=O)N1CCN(C(=O)Nc2ccc3oc(C)nc3c2)CC1 |  |  |  |  |  |  | 98.2% (inactive) | 93.2% (inactive) | -0.96% (inactive) | 94.1% | 93.2% | -2.63% (inactive) | 0% (inactive)
O=C(CSc1nc2c(sc3ccccc32)c(=O)n1Cc1ccco1)NCC1CCCO1 (configuration not stated) |  |  |  |  |  |  | 78.8% (inactive) | 81.2% (inactive) | -4.63% (inactive) | 85.8% | 81.2% | -1.17% (inactive) | 5.71% (inactive)
Cc1nc(C)c(C(=O)OCC(=O)N2CCN(c3ccccc3)CC2)s1 |  |  |  |  |  |  | 108% (inactive) | 95.8% (inactive) | 7.64% (inactive) | 88.1% | 95.8% | -4.55% (inactive) | 4.29% (inactive)
CCOC(=O)CC(=O)c1cc(OC)c(OC)c(OC)c1 |  |  |  |  |  |  | 97.1% (inactive) | 107% (inactive) | 11.3% (inactive) | 95.6% | 107% | -0.53% (inactive) | -3.49% (inactive)
O=C(c1ccccc1)N1CCN(Cc2ccccc2Br)CC1 |  |  |  |  |  |  | 105% (inactive) | 92.3% (inactive) | 2.89% (inactive) | 89.4% | 92.3% | -4.53% (inactive) | -4.6% (inactive)
O=C(NCc1ccc(F)cc1)c1cc(-c2ccco2)on1 |  |  |  |  |  |  | 93.4% (inactive) | 92.5% (inactive) | -8.09% (inactive) | 101% | 92.5% | -2.89% (inactive) | -5.56% (inactive)
